# Experimental data as given in ChEMBL document CHEMBL1961873, “Compounds: GSK PKIS; Assays: Nanosyn kinase panel” (2012).
# What was measured:
# [1] = target: MAP/microtubule affinity-regulating kinase 3 (Homo sapiens) (UniProt P27448); conditions: at 1 µM;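 further: reported values are averaged percent inhibition of MARK3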
# [2] = target: T1, MAP/microtubule affinity-regulating kinase 4 (Homo sapiens) (UniProt Q96L34); conditions: at 0.1 µM
# T1 sequence (whole entry): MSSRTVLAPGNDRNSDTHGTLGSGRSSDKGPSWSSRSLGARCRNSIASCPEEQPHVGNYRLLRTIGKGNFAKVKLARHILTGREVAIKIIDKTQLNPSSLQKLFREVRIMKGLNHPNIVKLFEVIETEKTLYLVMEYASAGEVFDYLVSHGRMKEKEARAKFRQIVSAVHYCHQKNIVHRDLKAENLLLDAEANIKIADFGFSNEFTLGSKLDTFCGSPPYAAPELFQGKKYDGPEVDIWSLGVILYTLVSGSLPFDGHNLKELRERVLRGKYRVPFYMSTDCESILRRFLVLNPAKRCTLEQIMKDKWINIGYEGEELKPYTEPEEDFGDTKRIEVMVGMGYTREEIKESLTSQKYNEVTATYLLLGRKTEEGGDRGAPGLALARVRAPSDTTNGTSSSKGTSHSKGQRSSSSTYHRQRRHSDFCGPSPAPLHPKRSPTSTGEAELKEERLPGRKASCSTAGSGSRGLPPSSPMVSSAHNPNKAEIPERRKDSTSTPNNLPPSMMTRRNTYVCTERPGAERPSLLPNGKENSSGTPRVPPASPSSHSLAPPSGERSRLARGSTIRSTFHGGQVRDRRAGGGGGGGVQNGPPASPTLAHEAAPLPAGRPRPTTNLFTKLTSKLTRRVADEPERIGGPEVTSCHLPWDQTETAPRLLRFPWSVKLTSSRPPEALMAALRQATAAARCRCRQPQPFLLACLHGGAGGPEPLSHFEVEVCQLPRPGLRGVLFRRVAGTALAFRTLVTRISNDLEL
# [3] = target: T1, MAP/microtubule affinity-regulating kinase 4 (Homo sapiens); conditions: at 1 µM
# [4] = target: Maternal embryonic leucine zipper kinase (Homo sapiens) (UniProt Q14680); conditions: at 0.1 µM
# [5] = target: Maternal embryonic leucine zipper kinase (Homo sapiens) (UniProt Q14680); conditions: at 1 µM
# [6] = target: MAP kinase-interacting serine/threonine-protein kinase 1 (Homo sapiens) (UniProt Q9BUB5); conditions: at 0.1 µM
# [7] = target: MAP kinase-interacting serine/threonine-protein kinase 1 (Homo sapiens) (UniProt Q9BUB5); conditions: at 1 µM
# [8] = target: MAP kinase-interacting serine/threonine-protein kinase 2 (Homo sapiens) (UniProt Q9HBH9); conditions: at 0.1 µM
# [9] = target: MAP kinase-interacting serine/threonine-protein kinase 2 (Homo sapiens) (UniProt Q9HBH9); conditions: at 1 µM
# [10] = target: Serine/threonine-protein kinase MARK2 (Homo sapiens) (UniProt Q7KZI7); conditions: at 0.1 µM;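 further: mean percent inhibition of PAR-1Balpha kinase activity, reported from the GSK PKIS screen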
# Chain of Serine/threonine-protein kinase MARK2 (Homo sapiens) (Q7KZI7 whole entry): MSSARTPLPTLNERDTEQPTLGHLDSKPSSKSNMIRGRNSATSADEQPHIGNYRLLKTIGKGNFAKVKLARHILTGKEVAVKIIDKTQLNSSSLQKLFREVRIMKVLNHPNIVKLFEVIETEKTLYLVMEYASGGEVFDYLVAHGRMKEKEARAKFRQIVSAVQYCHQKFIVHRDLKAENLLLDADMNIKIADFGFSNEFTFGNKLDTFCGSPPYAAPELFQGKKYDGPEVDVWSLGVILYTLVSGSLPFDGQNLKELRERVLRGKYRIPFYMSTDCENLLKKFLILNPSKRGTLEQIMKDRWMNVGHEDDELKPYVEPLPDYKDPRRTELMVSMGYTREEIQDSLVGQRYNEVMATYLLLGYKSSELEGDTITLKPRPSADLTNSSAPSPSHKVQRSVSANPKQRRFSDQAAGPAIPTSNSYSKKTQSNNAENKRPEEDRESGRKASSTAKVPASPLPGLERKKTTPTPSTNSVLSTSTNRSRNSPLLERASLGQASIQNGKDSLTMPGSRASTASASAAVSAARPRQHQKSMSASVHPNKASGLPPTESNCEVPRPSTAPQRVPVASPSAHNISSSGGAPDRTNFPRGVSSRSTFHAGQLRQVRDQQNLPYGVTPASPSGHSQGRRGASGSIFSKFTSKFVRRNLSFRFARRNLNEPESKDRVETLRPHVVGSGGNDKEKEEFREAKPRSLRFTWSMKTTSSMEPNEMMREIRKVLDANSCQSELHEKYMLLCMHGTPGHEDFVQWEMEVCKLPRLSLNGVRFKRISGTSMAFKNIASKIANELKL
# Chain of MAP/microtubule affinity-regulating kinase 3 (Homo sapiens) (P27448 whole entry, looked up): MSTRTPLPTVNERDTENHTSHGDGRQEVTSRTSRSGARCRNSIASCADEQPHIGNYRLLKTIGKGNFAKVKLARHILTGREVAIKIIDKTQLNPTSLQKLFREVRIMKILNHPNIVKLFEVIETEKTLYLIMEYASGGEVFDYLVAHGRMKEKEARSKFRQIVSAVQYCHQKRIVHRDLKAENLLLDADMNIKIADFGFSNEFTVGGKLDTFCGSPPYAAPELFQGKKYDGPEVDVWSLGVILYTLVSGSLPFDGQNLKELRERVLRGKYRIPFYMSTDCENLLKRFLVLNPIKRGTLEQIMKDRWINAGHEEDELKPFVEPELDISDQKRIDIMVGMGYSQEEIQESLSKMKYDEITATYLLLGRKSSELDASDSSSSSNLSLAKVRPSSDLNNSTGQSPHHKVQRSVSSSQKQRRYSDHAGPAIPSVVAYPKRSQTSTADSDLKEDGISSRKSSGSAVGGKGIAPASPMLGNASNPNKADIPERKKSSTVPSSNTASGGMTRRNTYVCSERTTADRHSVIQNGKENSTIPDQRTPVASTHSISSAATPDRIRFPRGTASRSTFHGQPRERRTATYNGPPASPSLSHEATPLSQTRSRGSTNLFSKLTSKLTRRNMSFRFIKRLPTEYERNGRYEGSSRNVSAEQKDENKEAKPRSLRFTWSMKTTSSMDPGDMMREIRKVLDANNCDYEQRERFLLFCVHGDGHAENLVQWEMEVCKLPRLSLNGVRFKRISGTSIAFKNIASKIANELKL
# Chain of MAP kinase-interacting serine/threonine-protein kinase 2 (Homo sapiens) (Q9HBH9 whole entry, looked up): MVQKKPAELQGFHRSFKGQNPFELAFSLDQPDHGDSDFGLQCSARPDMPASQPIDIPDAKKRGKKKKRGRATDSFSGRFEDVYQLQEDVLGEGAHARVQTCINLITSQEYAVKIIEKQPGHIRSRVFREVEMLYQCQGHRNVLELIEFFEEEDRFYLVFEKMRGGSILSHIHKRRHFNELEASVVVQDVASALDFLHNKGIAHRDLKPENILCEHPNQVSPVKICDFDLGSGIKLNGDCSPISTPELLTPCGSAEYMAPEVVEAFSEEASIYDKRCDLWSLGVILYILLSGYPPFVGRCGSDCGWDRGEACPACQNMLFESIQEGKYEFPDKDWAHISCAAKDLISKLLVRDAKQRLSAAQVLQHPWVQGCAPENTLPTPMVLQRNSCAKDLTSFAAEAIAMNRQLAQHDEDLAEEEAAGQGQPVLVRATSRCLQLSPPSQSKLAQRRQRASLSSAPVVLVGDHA
# Chain of Maternal embryonic leucine zipper kinase (Homo sapiens) (Q14680 whole entry, looked up): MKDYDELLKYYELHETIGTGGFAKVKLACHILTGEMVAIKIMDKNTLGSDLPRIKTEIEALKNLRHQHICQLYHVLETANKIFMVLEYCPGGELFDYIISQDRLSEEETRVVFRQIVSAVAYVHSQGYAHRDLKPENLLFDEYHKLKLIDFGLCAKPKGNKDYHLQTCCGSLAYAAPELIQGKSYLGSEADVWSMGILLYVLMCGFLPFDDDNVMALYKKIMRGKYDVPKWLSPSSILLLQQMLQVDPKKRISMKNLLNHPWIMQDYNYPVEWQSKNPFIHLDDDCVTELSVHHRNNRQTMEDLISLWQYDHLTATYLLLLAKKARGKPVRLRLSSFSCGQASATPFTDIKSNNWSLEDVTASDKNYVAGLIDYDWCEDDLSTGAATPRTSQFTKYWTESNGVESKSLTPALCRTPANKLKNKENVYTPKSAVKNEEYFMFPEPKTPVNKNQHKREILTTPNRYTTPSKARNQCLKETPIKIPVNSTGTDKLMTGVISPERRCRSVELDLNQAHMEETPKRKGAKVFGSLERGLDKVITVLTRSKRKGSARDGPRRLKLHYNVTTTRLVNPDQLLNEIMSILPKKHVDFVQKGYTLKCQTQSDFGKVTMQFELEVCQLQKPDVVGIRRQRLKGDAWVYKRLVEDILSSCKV
# Chain of MAP kinase-interacting serine/threonine-protein kinase 1 (Homo sapiens) (Q9BUB5 whole entry, looked up): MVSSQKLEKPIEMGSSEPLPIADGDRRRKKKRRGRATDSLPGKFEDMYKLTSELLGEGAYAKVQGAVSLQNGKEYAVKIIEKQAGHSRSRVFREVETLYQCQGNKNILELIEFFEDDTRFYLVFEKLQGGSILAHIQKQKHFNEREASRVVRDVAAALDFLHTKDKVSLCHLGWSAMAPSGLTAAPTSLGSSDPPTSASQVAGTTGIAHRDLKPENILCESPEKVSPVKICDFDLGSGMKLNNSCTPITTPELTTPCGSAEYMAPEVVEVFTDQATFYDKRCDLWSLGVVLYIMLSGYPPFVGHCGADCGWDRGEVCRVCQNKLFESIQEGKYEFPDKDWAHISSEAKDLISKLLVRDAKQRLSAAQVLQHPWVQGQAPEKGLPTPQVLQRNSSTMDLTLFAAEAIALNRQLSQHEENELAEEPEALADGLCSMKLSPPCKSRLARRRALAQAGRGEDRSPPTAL
Compound,inhibition [1] [%],inhibition [2] [%],inhibition [3] [%],inhibition [4] [%],inhibition [5] [%],inhibition [6] [%],inhibition [7] [%],inhibition [8] [%],inhibition [9] [%],inhibition [10] [%]
COc1cc2ncn(-c3cc(OCCc4ccccc4)c(C(N)=O)s3)c2cc1OC,1.74,0.87,0.86,3.07,1.31,2,6.3,0.86,12.8,1
O=C(Nc1n[nH]c2cc(-c3ccccc3)ccc12)C1CC1,9.09,2.2,5.77,5.64,3.69,6.55,31.4,3.14,10.2,1.54
O=C(Nc1n[nH]c2cc(-c3cc(F)ccc3F)ccc12)C1CC1,-0.14,2.5,5.44,2.11,5.13,3.39,12.6,1.25,2.16,-1.51
COc1cc(Nc2ncc(-c3ccccc3)o2)cc(OC)c1OC,22.1,2.46,13.4,-0.49,5.74,4.6,30.4,1.26,24.2,2.94
COc1cc(Nc2ncc3c(C)nc(-c4cccc(Oc5ccccc5)c4)n3n2)cc(OC)c1OC,29.3,1.25,3.17,3.48,10.8,0.32,0.56,0.07,1.2,0.41
CS(=O)(=O)CCNCc1cc(-c2cc3c(Nc4ccc(OCc5cccc(F)c5)c(Cl)c4)ncnc3s2)cs1,3.64,1.63,1.6,5.46,10.5,2.78,7.91,1.16,7.96,-0.51
COc1cccc(-n2cnc3c(N/N=C/c4ccncc4)ncnc32)c1,3.88,0.84,4.83,-1.92,-4.7,0.43,16.5,3.13,13.7,0.99
COc1ccc2ncn(-c3cc(O[C@H](C)c4ccccc4Cl)c(C(N)=O)s3)c2c1,3.11,2.49,2.42,7.14,6.08,1.84,2.25,0.29,2.7,-0.63
Nc1nccc(-c2c(-c3ccc(F)cc3)ncn2C2CCC(O)CC2)n1 (stereo not given),0.22,0.43,1.28,-3.21,1.19,0.34,0.48,0.18,0.46,1.84
Fc1ccc(-c2nc3n(c2-c2ccncc2)CCS3)cc1,-0.12,2.4,3.63,4.86,6.72,1.57,4.14,-2.37,0.35,0.46
O=C1NC(=O)C(c2cccc(Cl)c2)=C1Nc1ccc(Cl)c(C(=O)O)c1,8,0.26,1.44,-0.69,3.67,3.32,5.32,2.61,4,-2.87
Fc1ccc(-c2ncn(C3CCNCC3)c2-c2ccnc(Oc3ccc4c(c3)OCO4)n2)cc1,5.12,2.61,3.33,6.04,6.41,4.52,7.62,1.84,6.88,0.67
CCC(=O)Nc1ccc(C)c(-c2ccc(C(=O)NCC3CC3)cc2)c1,-1.15,1.46,2.23,5.17,8.13,2.05,2.8,0.52,1.17,0.59
COc1ccc(C2=C(N3CCc4ccccc43)C(=O)NC2=O)cc1,4.14,1.18,2.26,4.31,7.73,3.88,6.21,1.85,4.28,-0.02
c1ccc(Oc2ccc(Nc3ncc(-c4ccccc4)o3)cc2)cc1,-0.43,-0.01,0.55,2.47,2.86,1.08,4.15,0.86,2.44,-0.89
C[C@@H](Oc1cc(-n2cnc3ccc(OCC4CCN(C)CC4)cc32)sc1C(N)=O)c1ccccc1Cl,31.2,6.41,23.9,7.59,37.9,2.4,5.78,1.96,5.86,3.52
CN(C)c1ccc2c(c1)/C(=C/Nc1ccc(S(N)(=O)=O)cc1)C(=O)N2,32.7,6.9,32.5,3.82,20.4,1.64,9.3,1.66,3.67,3.86

Compound,inhibition [1] [%],inhibition [2] [%],inhibition [3] [%],inhibition [4] [%],inhibition [5] [%],inhibition [6] [%],inhibition [7] [%],inhibition [8] [%],inhibition [9] [%],inhibition [10] [%]
O=C(Nc1n[nH]c2nc(-c3ccc(O)cc3)c(Br)cc12)C1CC1,8.75,3.64,4.75,6.28,13.1,37.8,76.1,5.42,35.1,-0.95
Cc1ccc(C(=O)NC2CCC2)cc1-c1ccc(C(=O)NCC2CC2)cc1,0.6,0.84,0.72,3.33,1.69,0.33,3.09,0.84,1.97,0.5
NS(=O)(=O)c1ccc(N/N=C2\C(=O)Nc3ccc(-c4cnco4)cc32)cc1,17.4,4.35,26.1,5.8,32.9,1.41,7.87,2.14,8.88,1.73
COC(=O)Nc1nc2ccc(Sc3ccc(NC(=O)Nc4cc(C(F)(F)F)ccc4F)cc3)cc2[nH]1,1.81,-1.27,-0.2,-2.18,-2.88,-0.03,4.58,0.6,1.48,0.92
COc1cccc(/C=N/Nc2ncnc3c2cnn3-c2cccc(OC)c2)c1,0.87,0.94,0.58,3.83,9.57,2.02,4.36,-0.25,2.4,-5.9
FC(F)(F)c1cccc(Nc2nccc(-c3cnn4nc(-c5ccccc5)ccc34)n2)c1,1.86,1.13,1.01,4.89,32.3,2.28,2.48,0.22,4.37,-0.36
COc1ccc(-c2ccc3c(NC(=O)C4CC4)n[nH]c3n2)cc1,2.41,0,-0.43,-1.74,-0.77,3.03,21.5,1.32,5.48,0.67
CNC(=O)c1cncc(/C=C/c2c(C)cccc2C)c1,2,-0.27,1.46,-1.92,0.37,-0.2,8.06,0.57,5.36,0.03
NCc1ccc(-n2c(-c3nonc3N)nc3cnccc32)cc1,22.6,4.49,13.3,33.9,88.2,4.41,13.6,1.06,10.1,4.09
O=C(Nc1ccc(Oc2ccc3[nH]c(NC(=O)c4ccccc4)nc3c2)cc1)Nc1cc(C(F)(F)F)ccc1F,22.9,0.56,3.1,3.83,2.36,3.79,21,2.44,22.1,-0.01
O=C(Nc1n[nH]c2nc(-c3ccco3)ccc12)C1CC1,1.53,0.31,0.56,2.23,2.05,1.89,9.62,0.06,4.01,0.19
Cc1ccc(C(=O)NC(C)C)cc1-c1ccc(C(=O)NCC2CC2)cc1,-0.42,1.15,0.5,-2.85,-2.99,-1.07,-0.97,-0.04,1.12,0.38
COc1ccc2cc(-c3c(-c4ccncc4)nc(-c4ccc(S(C)(=O)=O)cc4C)n3C)ccc2c1,2.48,2.52,1.32,6.13,9.41,2.6,6.69,1.75,3.34,0.73
NC(=O)c1cc(-c2ccc(F)cc2)cc(-c2ccncc2)c1N,-2.7,1.2,2.29,2.86,4.94,3.36,12.1,1.44,3.34,0.15
Cc1nnc(-c2ccc(C)c(-c3ccc(C(=O)NCc4ccc(Cl)cc4)cc3)c2)o1,-1.1,2.02,1.96,4.87,5.52,2.03,6.45,0.86,1.57,1.6
COc1cc2ncn(-c3cc(OCc4cccs4)c(C(N)=O)s3)c2cc1OC,20.3,2.12,9.4,2.35,4.91,3.56,14.7,3.17,13,1.68
Clc1ccc(CNc2nccc(-c3cnn4ncccc34)n2)cc1,2.59,-0.78,-0.74,-0.99,16.4,1.08,6.48,1.92,10.7,-0.61
